These entries were drawn from the full list. The hit rate among all sequences tested is not known here. Values without a mark were called inactive.
B1: il10ra_site1_sap_40_mot_HHH_b1_00102_af2_000000216_0001_43_57_H_._HHH_b1_07360_0001_0000500039_0000002_0_0001_af2pred_0001 (protein)
chain: SSSSSDEEELEEEAKRLMEELEKHGDPELFTRLAELAKLLAELGNPLFEEVAELLARLQSSSSSS
B2: il10ra_site1_sap_25_mot_HHH_b2_05540_000000178_0001_1_18_H_._ems_p1-15H-GBL-16H-GABBL-16H_0381_0001_0001_0001_0001_0000500025_0000002_0_0001 (protein)
chain: SSSSSDMEELYRRIAELLRRLREVSPEEREELLREAKELAEELNNEYLKRAIEHMARAVNSSSSS
B3: il10ra_site1_sap_27_mot_HHH_b2_02537_000000065_0001_1_20_H_._HHH_b2_03111_af2_0001_0000200010_0000001_0_0001 (protein)
chain: SSSSSAAEELKEIIEELLRLQREGDEEEFEKLIEEAERELKEKGDQLSLRIIEYILRLFHSSSSS
B4: il10ra_site1_normal_mot_HHH_b1_02062_000000185_0001_1_20_H_._HHH_b1_02799_af2_0001_0000300032_0000001_0 (protein)
chain: SSSSDELLQEVYELSREAAELDSDGDKEEAEKILEEAEEIAKELGNELFLFQVEYMLRLLKSSSS
B5: il10ra_site1_normal_mot_8756ee2cf497b5429c717dfc0c0bcfd6_0001_000000186_0001_1_13_H_._HHH_b2_02097_0001_0000100006_0000001_0 (protein)
chain: SSSSDLEEAIELVRRVVELLHEGNVEEARELVEEAEKVVEEAGNDVLRWQLEYLKRLLERDSSSS
B6: il10ra_site1_normal_mot_HHH_b2_02053_af2_000000006_0001_3_19_H_._HHH_b1_07461_0001_0000100009_0000001_0_af2pred_0001 (protein)
chain: SSSSSASEEVRKLLREALELLDKGNPEEAEELVEEAVRIAEENNNPVLLFVAEFLLKDIRGSSSS
B7: il10ra_site1_normal_mot_HHH_b2_00837_af2_000000287_0001_40_54_H_._HHH_b2_01069_af2_0001_0000200019_0000002_0 (protein)
chain: SSSSDEEERIKKLIEEVEELLEEGDPEEALELLFEATHFALELGNAELLREIWELVRSLKSSSSS
B8: il10ra_site1_normal_mot_HHH_b2_02386_000000054_0001_1_20_H_._HHH_b2_05043_0001_0000400073_0000003_0 (protein)
chain: SSSSTDESYELLREAIEEVIRLYKEGNPEEAEKVVEEVARRLEELGNPLAARQLENLLRLLSSSS
B9: il10ra_site1_normal_mot_HHH_b1_04771_000000013_0001_40_56_H_._HHH_b2_04957_af2_0001_0000100002_0000001_1 (protein)
chain: SSSSSEEVEEAVELSTKAFRLALRGNDEEAEEVLKEALKIAEEGNDPRIREVVEDLLQALSSSSS
B10: il10ra_site1_normal_mot_HHH_b1_01879_000000050_0001_1_18_H_._HHH_b1_00727_af2_0001_0000600044_0000002_0_af2pred_0001 (protein)
chain: SSSSSEEVLRLLLEALKLIRRGDLEEAEEVLKEMERLAEELNDEQARRAVEVLKRLLEELGSSSS
B11: il10ra_site1_sap_19_mot_HHH_b2_00335_000000038_0001_43_57_H_._HHH_b1_03234_0001_0000400063_0000002_0_0001 (protein)
chain: SSSSEAVKRVAELLREASKLQNDGNPEEAERVAEEALEVAEEGNNPLLEWQARFLLHRIRNSSSS
B12: il10ra_site1_normal_mot_HHH_b1_02708_af2_000000019_0001_23_39_H_._e0a7e7c149437fae01dc270677924e9f_0001_1_0001_0000100001_0000001_0 (protein)
chain: SLEEEVTELVRELGLPPMVESAVRSFVLAKELGDEEYLKIAEHFLEAQARRDPNVEEVLRFLRER
B13: il10ra_site1_normal_mot_HHH_b2_04646_000000019_0001_1_20_H_._HHH_b2_05789_af2_0001_0000400029_0000001_0 (protein)
chain: SSSSSDEEEAREEAERLLEEAEQIEDRHEVARLLYRASRLAAEGQDDELARRLVKLFARLSSSSS
B14: il10ra_site1_normal_mot_HHH_b2_00475_000000107_0001_44_57_H_._HHH_b2_01638_af2_0001_0000900052_0000002_0 (protein)
chain: SSSSEAEQRVAELLFRALRLLYEGNPEEAKEVVEEARRLAEENNDEELEEYVRILKHFIESHSSS
B15: il10ra_site1_normal_mot_8756ee2cf497b5429c717dfc0c0bcfd6_0001_000000186_0001_1_13_H_._HHH_b2_00335_af2_0001_0000300021_0000001_0_af2pred_0001 (protein)
chain: SSSSSDRLRELLELLRRIIELSRDGDPEEARKLIEEAQELAEELNDEVAKAILEFLEEHVNSSSS
B16: il10ra_site1_normal_mot_HHH_b1_00999_000000080_0001_41_55_H_._HHH_b1_02031_af2_0001_0000100001_0000001_0 (protein)
chain: SSSSSDEEEEEVERLLEEAEKIPDPRERNEILLEALHIALELGDEELLQLVWKVVKELGSSSSSS
B17: il10ra_site1_normal_mot_HHH_b1_05326_000000242_0001_1_20_H_._HHH_b1_05311_0001_0000100004_0000001_0 (protein)
chain: SSSSSSDEALELSRRAFKAALHGNPEEARELLEEALELAEERGDERLARIIQDLLKVLSSSSSSS
B18: il10ra_site1_sap_12_mot_HHH_b1_06789_af2_000000041_0001_1_20_H_._HHH_b2_05839_af2_0001_0000300031_0000002_0_0001 (protein)
chain: SSSSSDEEEIEELLREIKELLENNDRERALELIQEALRVIFQHSDEEALRELFELVRKLGSSSSS

Target: il10ra, Q13651
Sequence (Q13651 whole entry): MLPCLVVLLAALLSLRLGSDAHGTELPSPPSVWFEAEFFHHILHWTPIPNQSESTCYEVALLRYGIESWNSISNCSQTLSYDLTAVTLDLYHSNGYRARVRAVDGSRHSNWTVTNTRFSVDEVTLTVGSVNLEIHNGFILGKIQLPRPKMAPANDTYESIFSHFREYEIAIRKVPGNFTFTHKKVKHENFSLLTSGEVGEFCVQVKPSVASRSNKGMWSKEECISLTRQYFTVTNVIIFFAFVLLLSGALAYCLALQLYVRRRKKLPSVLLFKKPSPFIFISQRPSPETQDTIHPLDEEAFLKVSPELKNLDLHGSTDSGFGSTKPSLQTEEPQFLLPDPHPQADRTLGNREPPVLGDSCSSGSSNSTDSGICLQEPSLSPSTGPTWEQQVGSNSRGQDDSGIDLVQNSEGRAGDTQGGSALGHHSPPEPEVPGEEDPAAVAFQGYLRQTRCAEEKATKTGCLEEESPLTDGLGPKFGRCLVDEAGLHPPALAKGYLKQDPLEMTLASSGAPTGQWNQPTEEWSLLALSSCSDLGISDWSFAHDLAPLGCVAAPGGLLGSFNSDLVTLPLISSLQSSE
Test: yeast display titration

Binder | apparent Kd
B1 | no binding seen
B2 | no binding seen
B3 | no binding seen
B4 | no binding seen
B5 | no binding seen
B6 | no binding seen
B7 | no binding seen
B8 | no binding seen
B9 | no binding seen
B10 | no binding seen
B11 | no binding seen
B12 | no binding seen
B13 | no binding seen
B14 | no binding seen
B15 | no binding seen
B16 | no binding seen
B17 | no binding seen
B18 | no binding seen

— paper PMC10163288
